Values joined by “and” are separate entries in the source; they are usually repeats but may differ in a detail not shown here. Identical values can stand only once. Records with an inconclusive call do not appear. Active and inactive are the calls of the source. Calls come from the whole dose curve; as a rule, active = well fitted curve in the direction sought with a large enough effect in the repeat runs; inconclusive = weak or mixed curves; inactive = no such curve, though single readings can be large; an effect the other way counts as inactive or inconclusive.

A short description of assay [1]: qHTS assay to identify small molecule agonists of the RXR signaling pathway - cell viability counter screen (AID 1159529).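 Note: HEK 293T cells carrying an RXR-alpha UAS beta-lactamase reporter; nearly all actives have a fitted effect of over 50% in size.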 Particulars: RXR-alpha-bla HEK293T viability, CellTiter-Glo, 16 h; series mostly up to 76.8 µM. In outline: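 RXR-alpha-UAS-bla HEK 293T cells in medium with 2% charcoal-stripped FBS were preincubated 5 hr, then exposed to compounds for 16 hr at 37 C. Viability was read as CellTiter-Glo luminescence after 30 min at room temperature.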
Background: qHTS replaces the single test concentration by a dilution series.

The nature of assay [2]: qHTS assay to identify small molecule antagonists of the retinoid acid receptor (RAR) signaling pathway - cell viability counter screen (AID 1159551). Note: nearly all actives have a fitted effect of over 35% in size. Note: potency is the fitted concentration of half-maximal effect. The note with it: C3RL4 cells viability, ATP luminescence (CellTiter-Glo), 6 h; series mostly up to 92.4 µM. In outline: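 Cytotoxicity counter screen: ATP content quantified by CellTiter-Glo luminescence in C3RL4 cells treated 6 hr at 37 C with compound and retinol (1 uM final). Cells plated at 1,000/well and cultured overnight before dosing.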

A short description of assay [3]: qHTS assay to identify small molecule antagonists of the retinoic acid receptor (RAR) signaling pathway (AID 1159552; note: nearly all actives have a fitted effect of over 50% in size; note: potency is the fitted concentration of half-maximal effect). The note with it: C3RL4 RARE luciferase reporter, retinol-stimulated, 6 h; series mostly up to 92.4 µM. In outline:
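RARE-luc C3RL4 cells; cpds + 1 uM (final) retinol, 6 hr, 37 C/5% CO2; luciferase reagent, 30 min RT, luminescence readout. Inhibitors of retinol-driven signal scored.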

Assay [4] in a line: qHTS assay to identify small molecule agonists of the retinoic acid receptor (RAR) signaling pathway (AID 1159553). Particulars: C3RL4 RARE luciferase reporter, agonist, 6 h; series mostly up to 73.3 µM. A digest of the protocol: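 Luminescence was measured 30 min after luciferase reagent addition at room temperature. Before that, C3RL4 reporter cells (1,000 per well, plated overnight) were treated with compound for 6 hr at 37 C and 5% CO2.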
% is set by controls: 0 for no effect and ±100 for the full control effect.

In the case of `C[C@H]1[C@@H]2Cc3ccc(O)cc3[C@@]1(C)CCN2C`, the Potency entry in assay [1], in assay [2], in assay [3] and in assay [4] was “inactive” throughout.
As for `CCSCc1ccccc1OC(=O)NC`, the Potency result in assay [1], in assay [2], in assay [3] and in assay [4] was “inactive” in each case.
`CCOC(=O)NC(O)C(Cl)(Cl)Cl` (centres undefined): the Potency entry in assay [1], in assay [2], in assay [3] and in assay [4] was “inactive” throughout.
Consider `O=C1c2ccccc2C(=O)N1SC(Cl)(Cl)Cl`, for which the Potency result in assay [1] is “inactive”. Also, the Potency in assay [2] was 53.7 µM (active) and 30.6 µM (active); in assay [3], 17 µM (active) and 15.4 µM (active).
In the case of `Cc1nc(N(C)C)nc(OC(=O)N(C)C)c1C`, the Potency result in assay [1], in assay [2], in assay [3] and in assay [4] was “inactive” in each case.
`CCOC(C(=O)OCCN(C)C)(c1ccccc1)c1ccccc1`: the Potency entry in assay [1], in assay [2], in assay [3] and in assay [4] was “inactive” throughout.
For the compound `COCc1cnc(C2=NC(C)(C(C)C)C(=O)N2)c(C(=O)O)c1` (centres undefined), the Potency result in assay [1], in assay [2], in assay [3] and in assay [4] was “inactive” each time.
In the case of `O=C(N/N=C/c1ccc([N+](=O)[O-])o1)c1cc([N+](=O)[O-])cc([N+](=O)[O-])c1O`, the Potency entry in assay [1], in assay [2] and in assay [3] was “inactive” in each case.
Turning to `CC(Oc1cccc(Cl)c1)C(=O)O` (centres undefined), the Potency entry in assay [1], in assay [2], in assay [3] and in assay [4] was “inactive” each time.
In the case of `CCOC(=O)c1cncn1C(C)c1ccccc1` (centres undefined), the Potency entry in assay [1], in assay [2], in assay [3] and in assay [4] was “inactive” in each case.
On to `O=C(N[C@H]1CN2CCC1CC2)c1ccc2c(c1)OCCO2`, for which the Potency entry in assay [1], in assay [2], in assay [3] and in assay [4] was “inactive” throughout.
As to `O=C(O)c1cc(I)cc(I)c1I`, the Potency result in assay [1], in assay [2], in assay [3] and in assay [4] was “inactive” each time.
Regarding `C[C@H](N)[C@H](O)c1ccc(O)c(O)c1`, the Potency entry in assay [1], in assay [2], in assay [3] and in assay [4] was “inactive” each time.
Regarding `Cc1ccccc1`, the Potency result in assay [1], in assay [2], in assay [3] and in assay [4] was “inactive” in each case.
In the case of `CCOP(=O)(SC(C)CC)N1CCSC1=O` (centres undefined), the Potency result in assay [1], in assay [2], in assay [3] and in assay [4] was “inactive” throughout.
Regarding `C=CC(=O)OCC`, the Potency entry in assay [1], in assay [2], in assay [3] and in assay [4] was “inactive” in each case.
Take `CC(=O)NNc1ccccc1`: the Potency entry in assay [1], in assay [2], in assay [3] and in assay [4] was “inactive” in each case.
`C=CCN1C[C@H](C)N([C@H](c2ccc(C(=O)N(CC)CC)cc2)c2cccc(OC)c2)C[C@H]1C`: the Potency entry in assay [1], in assay [2], in assay [3] and in assay [4] was “inactive” in each case.
As to `O=C(Cc1ccccc1)OCCc1ccccc1`, the Potency entry in assay [1], in assay [2] and in assay [3] was “inactive” in each case.
As for `c1ccc2c(c1)sc1ccccc12`, the Potency result in assay [1], in assay [2], in assay [3] and in assay [4] was “inactive” throughout.
Turning to `COc1cc(C[C@@H](C)N)c(OC)cc1Br`, the Potency entry in assay [1], in assay [2], in assay [3] and in assay [4] was “inactive” throughout.
`CN1CC[C@]23c4c5ccc(O)c4O[C@H]2[C@@H](O)CC[C@H]3[C@H]1C5`: the Potency entry in assay [1], in assay [2] and in assay [3] was “inactive” throughout.
Consider `Cc1nc2ccccc2c(=O)n1-c1ccccc1Cl`, for which the Potency entry in assay [1], in assay [2], in assay [3] and in assay [4] was “inactive” in each case.
Turning to `ClCc1ccccc1Cl`, the Potency result in assay [1], in assay [2], in assay [3] and in assay [4] was “inactive” throughout.
Turning to `Cc1ncc(C[n+]2csc(CCO)c2C)c(N)n1`, the Potency result in assay [1], in assay [2], in assay [3] and in assay [4] was “inactive” throughout.
For the compound `NP(N)(=O)NC(=O)c1ccc(F)cc1`, the Potency entry in assay [1], in assay [2], in assay [3] and in assay [4] was “inactive” each time.
As to `CCCCC(CC)CO[N+](=O)[O-]` (centres undefined), the Potency entry in assay [1], in assay [2], in assay [3] and in assay [4] was “inactive” each time.
In the case of `O=C(Cc1ccccc1)c1ccccc1`, the Potency entry in assay [1], in assay [2] and in assay [3] was “inactive” in each case.
As for `CCCN(CCC)c1c([N+](=O)[O-])cc(C(C)C)cc1[N+](=O)[O-]`, the Potency entry in assay [1], in assay [2], in assay [3] and in assay [4] was “inactive” in each case.
As to `O=C(NC(=O)c1cc(F)c(F)cc1Cl)Nc1cc(F)ccc1N1CCC(C(=O)O)CC1`, the Potency entry in assay [1], in assay [2], in assay [3] and in assay [4] was “inactive” each time.
In the case of `CCOC(=O)c1cn2nc(OP(=S)(OCC)OCC)cc2nc1C`, the Potency entry in assay [1], in assay [2] and in assay [3] was “inactive” in each case.
With `CCCCC#N`, the Potency result in assay [1], in assay [2], in assay [3] and in assay [4] was “inactive” each time.
Regarding `CN[C@@H](C)[C@H](O)c1ccccc1`, the Potency result in assay [1], in assay [2], in assay [3] and in assay [4] was “inactive” each time.
With `Nc1c(Br)cc(Br)c2c1C(=O)c1ccccc1C2=O`, the values for the activity change, negative = cytotoxicity in assay [1] and in assay [2] were 4.15% [at 15.8 µM] (inactive) and 0.857% [at 19 µM] (inactive), respectively. Besides, in assay [3], the activity, negative = inhibition was 12.6% [at 19 µM] (inactive). The Potency entry in assay [4] was “inactive”.
For `FC(Cl)(Cl)C(F)(Cl)Cl`, the Potency entry in assay [1], in assay [2], in assay [3] and in assay [4] was “inactive” throughout.
As to `OC[P+](CO)(CO)CO`, the Potency entry in assay [1], in assay [2], in assay [3] and in assay [4] was “inactive” in each case.
Consider `CCCCC1C(=O)NC(=O)N(C2CCCCC2)C1=O` (centres undefined), for which the Potency result in assay [1], in assay [2], in assay [3] and in assay [4] was “inactive” throughout.
`C=CCSSCC=C`: the Potency result in assay [1], in assay [2], in assay [3] and in assay [4] was “inactive” each time.
For `CN(C)C(=O)Nc1cccc(OC(=O)NC(C)(C)C)c1`, the Potency entry in assay [1], in assay [2], in assay [3] and in assay [4] was “inactive” each time.
Consider `CNC(=O)Oc1cccc(N=CN(C)C)c1`, for which the Potency result in assay [1], in assay [2], in assay [3] and in assay [4] was “inactive” throughout.

The values are drawn from PubChem BioAssay (Tox21).
